Data reported in PubChem BioAssay AID687021 (Broad Institute, 2013).
Values without a mark were called inactive. The source made the active and inactive calls.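 The calls were made as follows: active = compounds lowering luciferase light whose fitted half-effect concentration is at most twice the top tested dose; inconclusive = flat curve with 30 to 70% inhibition, or poor fit; inactive = the rest.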

Assay: luciferase signal loss, tTA control fusion, HeLa F-luc tTA cells, dry powder, counter-screen for HIV Env fusion inhibitor project, dose response (AID 687021)
Conditions: luciferase luminescence counterscreen; series mostly up to 35 µM; activity change, negative = inhibition: at the top concentration

SMILES	outcome	activity change, negative = inhibition [%]
CC(=O)Nc1ccc(NC(=O)CN(c2ccc(C34CC5CC(CC(C5)C3)C4)cc2)S(C)(=O)=O)cc1	inactive	–
COc1ccc2c(c1)[nH]c1c(N3CCN(Cc4ccc5c(c4)OCO5)CC3)ncnc12	inactive	–
CCCC#Cc1ccc2c(c1)O[C@@H](CN(C)S(=O)(=O)c1cccc(F)c1)[C@@H](C)CN([C@H](C)CO)S2(=O)=O	–	30.7
Cc1noc(C)c1S(=O)(=O)Nc1cccc2c1O[C@H](CN(C)Cc1ccc(C(F)(F)F)cc1)[C@H](C)CN([C@H](C)CO)C2=O	–	109
COc1ccc(-c2nn(C)c(=O)c3ccccc23)cc1NC(=O)Cn1nc(C)c2ccccc2c1=O	inactive	–
COc1ccc(S(=O)(=O)NCc2ccncc2)cc1OC	inactive	–
CC(C)(C)c1ccc(-c2noc(CCC(=O)NCC3CCCO3)n2)cc1 (configuration not stated)	–	26.6
CCOc1ccc(S(=O)(=O)NC(C)c2ccncc2)cc1 (configuration not stated)	–	40.5
Cc1noc(C)c1S(=O)(=O)Nc1cccc2c1O[C@@H](CN(C)Cc1ccc(C(F)(F)F)cc1)[C@H](C)CN([C@@H](C)CO)C2=O	–	24.8
C[C@H]1CN([C@@H](C)CO)C(=O)c2ccccc2-c2ccccc2CO[C@H]1CN(C)S(=O)(=O)c1ccccc1C#N	–	39.5
Nc1nonc1C(=O)NCCNCc1c(OCc2ccccc2F)ccc2ccccc12	inactive	–
CCOc1ccc(S(=O)(=O)NCc2ccncc2)cc1	inactive	–
Cc1ccc2c(CN3CCN(S(=O)(=O)c4ccc5c(c4)OCCO5)CC3)cc(=O)oc2c1C	–	6.7
COc1ccc(-c2cc(C(=O)NNC(=S)NC(=O)c3c(-c4ccccc4)noc3C)[nH]n2)cc1	–	-6.56
Cc1noc(C)c1S(=O)(=O)Nc1cccc2c1O[C@H](CN(C)Cc1ccc(C(F)(F)F)cc1)[C@@H](C)CN([C@H](C)CO)C2=O	–	57.2
O=S(=O)(NCc1ccncc1)c1ccc2c(c1)OCCO2	inactive	–
COC(=O)COc1ccc(S(=O)(=O)NCc2ccncc2)cc1	–	32.8
Cc1ccc(-c2nnc3ccc4c(C(F)(F)F)cc(C(F)(F)F)nc4n23)cc1	–	19.6
C[C@@H]1CN([C@H](C)CO)C(=O)c2cccc(NS(=O)(=O)c3ccc(Cl)cc3)c2O[C@@H]1CN(C)Cc1ccc(Cl)c(Cl)c1	–	37.6
CC1(C)CC(NC(=O)C(=O)Nc2ccc(Cl)cc2)CC(C)(C)N1	–	60.4
Cc1ccc(S(=O)(=O)N(C)C[C@@H]2Oc3ccc(NS(=O)(=O)c4c(C)noc4C)cc3CC(=O)N([C@H](C)CO)C[C@@H]2C)cc1	–	54.9
CCOc1ccc(S(=O)(=O)NCc2ccccc2)cc1	–	8.56
